This note sets out measurements from paper PMC5540273 (PLoS ONE, 2017).

One experiment relates to CSNK1G1. To be noted: concentration: 1 μM, replicates: in singlicate; n = 1.
The test system of a further experiment is CSNK1G2. To be noted: concentration: 1 μM, replicates: in singlicate; n = 1.
In another experiment the test system is CSNK1G3. To be noted: concentration: 1 μM, replicates: in singlicate; n = 1.
For another experiment, the system named is CSNK2A1. The following applies: n = 1.
Another experiment relates to CSNK2A2. To be noted: n = 1.
The test system of a further experiment is T1, CTK.
T1 construct: gene MATK
The following applies: concentration: 1 μM, replicates: in singlicate; n = 1.

In the next experiment the test system is DAPK1. To be noted: concentration: 1 μM, replicates: in singlicate; n = 1.
Another experiment has as its system DAPK2. The following applies: concentration: 1 μM, replicates: in singlicate; n = 1.
The subject of the next experiment is DAPK3. The following applies: concentration: 1 μM, replicates: in singlicate; n = 1.
For another experiment, the system named is T2, DCAMKL1.
T2 construct: gene DCLK1
The following applies: concentration: 1 μM, replicates: in singlicate; n = 1.

The next experiment deals with T3, DCAMKL2.
T3 construct: gene DCLK2
The following applies: concentration: 1 μM, replicates: in singlicate; n = 1.

Another experiment deals with T4, DCAMKL3.
T4 construct: gene DCLK3
The following applies: concentration: 1 μM, replicates: in singlicate; n = 1.

For the next experiment, the system named is DDR1. To be noted: concentration: 1 μM, replicates: in singlicate; n = 1.
The next experiment concerns DDR2. To be noted: concentration: 1 μM, replicates: in singlicate; n = 1.
Another experiment deals with T5, DLK.
T5 construct: gene MAP3K12
The following applies: concentration: 1 μM, replicates: in singlicate; n = 1.

Another experiment relates to T6, DMPK2.
T6 construct: gene CDC42BPG
The following applies: concentration: 1 μM, replicates: in singlicate; n = 1.

For another experiment, the system named is DMPK. To be noted: concentration: 1 μM, replicates: in singlicate; n = 1.
Another experiment deals with T7, DRAK1.
T7 construct: gene STK17A
The following applies: concentration: 1 μM, replicates: in singlicate; n = 1.

The next experiment has as its system T8, DRAK2.
T8 construct: gene STK17B
The following applies: concentration: 1 μM, replicates: in singlicate; n = 1.

In a further experiment the test system is DYRK1A. The following applies: concentration: 1 μM, replicates: in singlicate; n = 1.
Setting [1] is: concentration: 1 μM, replicates: in singlicate.

Read-outs that look alike come from different tables or passages of the source.
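Further: KINOMEscan kinase panel screen.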

Regarding `Cn1cc(-c2cnc(N)c3c(-c4ccc5c(c4)CCN5C(=O)Cc4ccccc4)csc23)cn1` [GSK2593074], the “%Inh” value with CSNK1G1 came to 21%; with CSNK1G2, 7%; with CSNK1G3, 22%; in the experiment on CSNK2A1 (1 µM), 0%; with CSNK2A2 (1 µM), 1%; with CTK, 62%. The “%Inh” value in the experiment on DAPK1 was 38%; in the experiment with DAPK2 it was 21%; with DAPK3, 7%; with DCAMKL1 it was 0%; in the experiment with DCAMKL2, 0%; in the experiment on DCAMKL3 it was 5%. Also, the “%Inh” value with DDR1 came to 97.7%; with DDR2 it was 24%; with DLK it was 0%; in the experiment on DMPK2, 81%; with DMPK it was 0%; with DRAK1 it was 0%. Besides, the “%Inh” value in the experiment with DRAK2 is reported as 9%; in the experiment on DYRK1A it was 0%.
Regarding `COc1ccc(C2=C(Nc3cccc(O)c3)C(=O)NC2=O)cc1` [SB-390766], the “%Inh” value is on record as 4% in the experiment with CSNK1G1; 0% with CSNK1G2; 19% with CSNK1G3; 0% with CSNK2A1 (setting [1]); 19% with CSNK2A2 (setting [1]); 1% in the experiment with CTK. For the same molecule, the “%Inh” value in the experiment on DAPK1 was determined as 0%; in the experiment on DAPK2, 0%; in the experiment with DAPK3, 52%; with DCAMKL1, 13%; in the experiment with DCAMKL2, 0%; in the experiment with DCAMKL3, 1%. Besides, the “%Inh” value in the experiment with DDR1 is reported as 1%; in the experiment with DDR2 it was 17%; with DLK, 19%; in the experiment on DMPK2, 0%; in the experiment with DMPK, 0%; with DRAK1 it was 3%. For the same molecule, the “%Inh” value was 0% in the experiment with DRAK2 and 70% in the experiment with DYRK1A.
On to `Cc1cccc(Nc2nc(NCCN)ncc2C(N)=O)c1` [GSK1292139], for which the “%Inh” value in the experiment on CSNK1G1 was 6%; in the experiment with CSNK1G2 it was 0%; in the experiment on CSNK1G3 it was 26%; in the experiment with CSNK2A1 (setting [1]), 34%; in the experiment with CSNK2A2 (setting [1]), 29%; in the experiment on CTK, 0%. Further, the “%Inh” value was determined as 52% in the experiment on DAPK1; 25% with DAPK2; 38% with DAPK3; 16% in the experiment with DCAMKL1; 0% in the experiment with DCAMKL2; 0% in the experiment on DCAMKL3. Further, the “%Inh” value was determined as 0% with DDR1; 20% with DDR2; 62% in the experiment with DLK; 60% in the experiment on DMPK2; 14% in the experiment with DMPK; 58% in the experiment with DRAK1. For the same molecule, the “%Inh” value in the experiment with DRAK2 is on record as 68%; in the experiment with DYRK1A, 2%.
`O=C(Nc1n[nH]c2nc(-c3ccccc3)ccc12)C1CC1` [SB-708999]: the “%Inh” value is given as 0% with CSNK1G1; 0% in the experiment with CSNK1G2; 68% with CSNK1G3; 23% in the experiment with CSNK2A1 (setting [1]); 75% in the experiment on CSNK2A2 (setting [1]); 0% with CTK. Moreover, the “%Inh” value is 0% in the experiment on DAPK1; 11% in the experiment on DAPK2; 4% in the experiment with DAPK3; 4% in the experiment with DCAMKL1; 6% with DCAMKL2; 0% in the experiment with DCAMKL3. Moreover, the “%Inh” value was determined as 3% in the experiment on DDR1; 32% in the experiment with DDR2; 0% in the experiment on DLK; 50% in the experiment on DMPK2; 0% in the experiment with DMPK; 0% with DRAK1. The “%Inh” value with DRAK2 is listed as 0%; with DYRK1A it was 15%.
As to `Cc1ccc(Nc2ccnc(Nc3ccc(C)c(F)c3)n2)cc1O.Cl` [GW582868], the “%Inh” value was 0% with CSNK1G1; 0% with CSNK1G2; 0% with CSNK1G3; 0% in the experiment with CSNK2A1 (setting [1]); 9% with CSNK2A2 (setting [1]); 0% in the experiment with CTK. In addition, the “%Inh” value was 0% in the experiment with DAPK1; 0% with DAPK2; 4% in the experiment on DAPK3; 11% in the experiment with DCAMKL1; 0% in the experiment on DCAMKL2; 0% with DCAMKL3. Further, the “%Inh” value with DDR1 was determined as 10%; in the experiment with DDR2, 12%; with DLK, 40%; with DMPK2, 0%; with DMPK, 0%; with DRAK1 it was 0%. Besides, the “%Inh” value in the experiment with DRAK2 is recorded as 0%; in the experiment on DYRK1A it was 20%.
In the case of `CC(C)(C)c1ccc(C(=O)Nc2cn3cc(-n4ccnc4)ccc3n2)cc1`, the “%Inh” value in the experiment with CSNK1G1 came to 0%; in the experiment on CSNK1G2, 12%; in the experiment on CSNK1G3, 0%; with CSNK2A1 (setting [1]), 0%; in the experiment on CSNK2A2 (setting [1]), 7%; with CTK it was 24%. Moreover, the “%Inh” value turned out to be 0% in the experiment on DAPK1; 16% in the experiment with DAPK2; 2% in the experiment with DAPK3; 29% with DCAMKL1; 0% in the experiment on DCAMKL2; 0% with DCAMKL3. Also, the “%Inh” value is listed as 0% in the experiment on DDR1; 2% with DDR2; 0% in the experiment on DLK; 4% in the experiment on DMPK2; 0% in the experiment on DMPK; 20% in the experiment with DRAK1. The “%Inh” value was 35% with DRAK2 and 91.4% with DYRK1A.
Take `CNc1nccc(-c2ccc3c(N)n[nH]c3c2)n1` [GSK2206003]: the “%Inh” value in the experiment on CSNK1G1 amounted to 14%; in the experiment on CSNK1G2 it was 0%; in the experiment on CSNK1G3 it was 33%; in the experiment with CSNK2A1 (setting [1]) it was 43%; in the experiment on CSNK2A2 (setting [1]), 62%; in the experiment on CTK, 0%. The “%Inh” value is 29% in the experiment with DAPK1; 31% in the experiment on DAPK2; 39% with DAPK3; 0% in the experiment with DCAMKL1; 1% with DCAMKL2; 72% in the experiment on DCAMKL3. The “%Inh” value in the experiment on DDR1 is 0%; in the experiment with DDR2 it was 29%; in the experiment on DLK, 34%; with DMPK2, 0%; in the experiment on DMPK, 0%; in the experiment on DRAK1, 99.2%. Moreover, the “%Inh” value is reported as 83% with DRAK2 and 98.8% in the experiment on DYRK1A.
On to `Cl.Cl.NCC(NC(=O)c1cc(-c2cccnc2)c(-c2ccnc3[nH]ccc23)s1)c1ccccc1` (stereo not shown) [GSK1323434], for which the “%Inh” value with CSNK1G1 was 39%; with CSNK1G2, 63%; in the experiment on CSNK1G3, 68%; in the experiment on CSNK2A1 (setting [1]) it was 32%; with CSNK2A2 (setting [1]), 40%; with CTK, 0%. Moreover, the “%Inh” value in the experiment with DAPK1 came to 59%; in the experiment with DAPK2, 21%; in the experiment on DAPK3, 27%; in the experiment on DCAMKL1 it was 21%; in the experiment with DCAMKL2, 9%; in the experiment on DCAMKL3, 0%. In addition, the “%Inh” value with DDR1 came out at 11%; with DDR2, 55%; in the experiment with DLK, 34%; in the experiment with DMPK2, 51%; in the experiment with DMPK, 79%; in the experiment on DRAK1 it was 19%. The results for the “%Inh” value in the experiment with DRAK2 and with DYRK1A were 0% and 48%, respectively.
